# Screen size: about 190,000 compounds; about 810 (0.43%) were called active. Rule as the data show it: active = inhibition above about 50%; inactive = the rest. The full list was thinned out, with actives kept by preference.
# Molecular target: Mannose-6-phosphate isomerase (Homo sapiens) (UniProt P34949)
# Assay: MPI enzyme activity inhibition – biochemical, fluorescence intensity, coupled assay, primary screen (AID 1209);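 also: plate controls were DMSO vehicle for no effect and wells lacking substrate for full effect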
# Conditions: purified PMI enzyme, at 20 µM, hits give high values
# Mannose-6-phosphate isomerase (Homo sapiens), sequence (P34949 whole entry, looked up): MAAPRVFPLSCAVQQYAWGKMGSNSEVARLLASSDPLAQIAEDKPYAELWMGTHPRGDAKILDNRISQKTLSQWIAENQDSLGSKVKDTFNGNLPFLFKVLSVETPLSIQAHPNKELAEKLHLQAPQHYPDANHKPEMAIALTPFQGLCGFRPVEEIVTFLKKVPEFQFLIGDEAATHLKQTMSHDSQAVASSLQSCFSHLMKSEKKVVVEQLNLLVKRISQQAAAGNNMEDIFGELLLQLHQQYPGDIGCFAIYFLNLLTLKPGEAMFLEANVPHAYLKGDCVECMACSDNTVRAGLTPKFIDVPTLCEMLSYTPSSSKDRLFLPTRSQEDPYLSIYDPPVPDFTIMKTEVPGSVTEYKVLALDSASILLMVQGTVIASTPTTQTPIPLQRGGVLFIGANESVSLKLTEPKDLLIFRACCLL
row,Compound,inhibition
1,CCn1nc(-c2ccccc2)nc2c(=O)n(C)c(=O)nc1-2,-4.4% (inactive)
2,O=C(O)CCn1cc(C=C2C(=O)NC(=S)NC2=O)c(-c2ccccc2)n1,55.5% (active)
3,O=P(c1ccccc1)(c1nc2ccccc2s1)N1CCOCC1 (centres undefined),-5.8% (inactive)
4,COC(=O)N(c1ccc(OC)cc1)P1(=S)OCCC(C)O1 (centres undefined),62.3% (active)
5,CC1CC(OP(O)(=S)c2ccc(N(C)C)cc2NC(=O)c2cccs2)CC(C)(C)C1 (centres undefined),59.7% (active)
6,CCCCC(=O)N/N=C/c1c(O)n(C2CC2)c(=S)[nH]c1=O,20.6% (inactive)
7,C[C@]12CC[C@@H]3c4ccc(O)c(O)c4CC[C@H]3[C@@H]1CC[C@@H]2O,75.9% (active)
8,Cc1nc2cc(C(F)(F)F)ccc2n1C1CCN(Cc2nnnn2Cc2cccs2)CC1,9.2% (inactive)
9,O=C(N/N=C/c1c(O)n(C2CC2)c(=S)[nH]c1=O)c1ccccc1O,60.8% (active)
10,COc1cccc(N2C(=O)NC(=O)C3(Cc4cc(C)ccc4N(C)C3)C2=O)c1 (centres undefined),-37% (inactive)
11,COc1cccc(NP(=O)(Oc2ccc(Cl)cc2)Oc2ccc(Cl)cc2)c1,18.7% (inactive)
12,CCCCn1c(N)c(C(=O)NCCN2CCOCC2)c2nc3ccccc3nc21,17.1% (inactive)
13,COc1cccc(N2CCN(Cc3cccc(Cl)c3)CC2)c1,9.6% (inactive)
14,CCc1c(C)nc(N)nc1N1N=C1SCC(N)=O,-3% (inactive)
15,O=C(C1CCCO1)N1CCC2(CC1)OCCO2 (centres undefined),5.3% (inactive)
16,O=c1c(/C=N/N2CCOCC2)c(O)n(-c2ccccc2)c(=S)n1-c1ccccc1,4.6% (inactive)
17,Cn1c(O)c(C(=O)c2ccccc2)c(=O)n(C)c1=O,-12.2% (inactive)
18,COc1ccc(P2(=O)Nc3ccccc3N2)cc1,16.8% (inactive)
19,CCOC(=O)N(c1ccccc1)P1(=S)OCC(C)O1 (centres undefined),-1.5% (inactive)
20,O=C(O)CCn1cc(C=C2C(=O)NC(=S)NC2=O)c(-c2cccc(Cl)c2)n1,64.1% (active)
21,CN1CCc2nc(N)c(C#N)c(-c3ccccc3)c2C1,2.3% (inactive)
22,COc1ccc(CC2c3cc(OC)c(OC)cc3CCN2C)cc1O (centres undefined),-2.1% (inactive)
23,CN1CCN(c2c(N)c(=O)oc3ccccc23)CC1,0.6% (inactive)
24,Cc1ccc2c(c1)=C/C(=C\c1c(O)[nH]c(=S)[nH]c1=O)C(=O)N=2,21.3% (inactive)
25,CC(=O)Nc1ccccc1OC(=O)N(C)C,7.3% (inactive)

row,Compound,inhibition
1,CN(C)C(=O)Oc1c(Cl)cc(Cl)c2cccnc12,8.2% (inactive)
2,N#CCCn1cc(C=C2C(=O)NC(=O)NC2=O)c(-c2ccccc2)n1,-7.4% (inactive)
3,CC(C)CCn1c(N)c(C(=O)NCc2cccs2)c2nc3ccccc3nc21,24.5% (inactive)
4,Oc1ccccc1/C=N/NP(=S)(c1ccccc1)c1ccccc1,6.9% (inactive)
5,O=C1C2CCN(CC2)C1Cc1ccccc1O (centres undefined),-6.7% (inactive)
6,Cn1ncnc2c(=O)n(C)c(=O)nc1-2,74.8% (active)
7,COCCNP(=O)(c1ccccc1)c1nc2ccccc2s1 (centres undefined),1.6% (inactive)
8,CCCCCn1c(N)c(C(=O)NCc2cccs2)c2nc3ccccc3nc21,51.9% (active)
9,Cc1ccccc1C(=O)NC(Oc1ccccc1)C(Cl)(Cl)Cl (centres undefined),6.5% (inactive)
10,COCCCn1c(N)c(C(=O)NCCC(C)C)c2nc3ccccc3nc21,37.9% (inactive)
11,CCn1nc(/C=C/c2ccccc2)nc2c(=O)n(C)c(=O)nc1-2,39.7% (inactive)
12,Cc1nc2c(=O)n(C)c(=O)nc-2n(C)n1,73.6% (active)
13,CCc1ccc(N2C(=O)NC(=O)C(CCc3ccncc3)(CCc3ccncc3)C2=O)cc1,4.9% (inactive)
14,c1ccc(CCn2nnnc2CN2CCC(n3nnc4ccccc43)CC2)cc1,-11.1% (inactive)
15,CC12CCC(=O)C=C1CCC1C2CCC2(C)C(O)CCC12 (centres undefined),-6.1% (inactive)
16,CCCCn1c(NC(=O)c2ccco2)c(C(=O)OCC)c2nc3ccccc3nc21,55.8% (active)
17,CCN1C(=O)C(=Cc2cc(C)n(C3CC3)c2C)C(=O)N(CC)C1=S,63.8% (active)
18,COC(=O)c1ccccc1N=Cc1c(O)[nH]c(=S)[nH]c1=O,-42.9% (inactive)
19,COc1ccc(C2=NCC(=O)N(CC(=O)NCc3ccco3)c3sc4c(c32)CCCC4)cc1,4.5% (inactive)
20,Cc1ccccc1N1C(=O)NC(=O)/C(=C\c2ccc3c(c2)CCCN3Cc2ccccc2)C1=O,-9% (inactive)
21,O=C(Cc1ccccc1)OCCNC(=O)c1cccnc1,-4% (inactive)
22,CCOC(=O)c1c(N)n(CCCOC(=O)c2ccco2)c2nc3ccccc3nc12,6% (inactive)
23,CCCCCn1c(N)c(C(=O)NCCN2CCOCC2)c2nc3ccccc3nc21,25.4% (inactive)
24,CN(C)CCCN=Cc1c(O)n(CCc2ccccc2)c(=O)[nH]c1=O,-1.1% (inactive)
25,Cc1cc(C=C2C(=O)N(C)C(=S)N(C)C2=O)c(C)n1C1CCCCC1,-12.8% (inactive)

row,Compound,inhibition
1,COCCOC(=O)c1c(N)n(Cc2ccccc2)c2nc3ccccc3nc12,14.3% (inactive)
2,O=C(O)CCn1cc(C=C2C(=O)NC(=O)NC2=O)c(-c2cc3ccccc3oc2=O)n1,-3.7% (inactive)
3,CCOP(=O)(C#CC(C)(C)C)C(C)(O)c1ccccc1 (centres undefined),3.1% (inactive)
4,O=C1NC(=O)C(CCc2ccncc2)(CCc2ccncc2)C(=O)N1CCc1ccc(F)cc1,-4.4% (inactive)
5,Oc1ccc(/C=N/NP(=S)(c2ccccc2)c2ccccc2)c(O)c1O,62.4% (active)
6,Oc1ccc(/C=N/NP(=S)(c2ccccc2)c2ccccc2)cc1,14.9% (inactive)
7,O=C1c2ccccc2C(=O)N1Cc1nc2ccccc2c(=O)n1-c1ccccn1,-3% (inactive)
8,O=c1c2ccccc2nc(-c2cccs2)n1-c1ccccc1,-8.6% (inactive)
9,COC(=O)N(c1ccccc1)P1(=S)OCCO1,24.3% (inactive)
10,O=c1[nH]c(=S)n(C2CC2)c(O)c1/C=N/Nc1ccccc1,-61.8% (inactive)
11,O=C1CC(=O)N(c2cccc(Cl)c2)C(=O)N1,0.2% (inactive)
12,CCn1nc(-c2cccs2)nc2c(=O)n(C)c(=O)nc1-2,6.3% (inactive)
13,CCCCn1c(NC(=O)c2ccc(Br)o2)c(C(=O)OCC)c2nc3ccccc3nc21,22.2% (inactive)
14,Cn1ccnc1P(=S)(c1nccn1C)c1nccn1C,-5% (inactive)
15,CC1C(c2cccs2)=[N+]([O-])C(C)(C(=O)c2cccs2)N1O (centres undefined),-1.9% (inactive)
16,Cc1cc(C=C2C(=O)N(C)C(=S)N(C)C2=O)c(C)n1C1CCCC1,6% (inactive)
17,CCc1ccc(CN2CCN(Cc3ccc(SC)cc3)CC2)cc1,-14.5% (inactive)
18,CCOCCCNC(=O)CN1C2CCC1CC(O)(c1ccc(OC)cc1)C2 (centres undefined),15% (inactive)
19,CC1=CC(=O)NP(=O)(Oc2ccc3ccccc3c2)N1 (centres undefined),78.5% (active)
20,CCOC(=O)C1C(=O)N(C)C2(C)CC1c1cc(OC)ccc1O2 (centres undefined),-7% (inactive)
21,COc1ccc2[nH]c(C)c(CCN3CCC(=O)C(C)C3C)c2c1 (centres undefined),13.4% (inactive)
22,Cc1cccc2c1=NC(=O)/C(=C/c1c(O)[nH]c(=O)[nH]c1=O)C=2,-7.2% (inactive)
23,CCCCNC(=O)c1c(N)n(CCCOC)c2nc3ccccc3nc12,41.1% (inactive)
24,C=C1N2CCC(CC2)C1(O)c1ccc(C)c(C)c1 (centres undefined),-10.2% (inactive)
25,CCn1c(=O)n(CC)c2cc([N+](=O)[O-])c(N3CCNCC3)cc21,0.8% (inactive)

row,Compound,inhibition
1,CC(C)(C)c1ccc(S(=O)(=O)N2CC3CC(C2)c2cccc(=O)n2C3)cc1 (centres undefined),-3.5% (inactive)
2,O=C(O)CCn1cc(C=C2C(=O)NC(=O)NC2=O)c(-c2ccc(Br)cc2)n1,5.8% (inactive)
3,CCCCn1c(N)c(C(=O)NCc2cccs2)c2nc3ccccc3nc21,59.9% (active)
4,Cc1ccc2c(c1)=C/C(=C\c1c(O)[nH]c(=O)[nH]c1=O)C(=O)N=2,65% (active)
5,O=C(C1CC(c2ccc(F)cc2)=NO1)N1CCC2(CC1)OCCO2 (centres undefined),-5.3% (inactive)
6,COc1ccc(C(CC(=O)N2CCC3(CC2)OCCO3)NS(=O)(=O)c2ccc(OC)cc2)cc1 (centres undefined),4.9% (inactive)
7,O=c1[nH]c(=O)n(-c2cccc(Cl)c2)c(O)c1C=NCCCN1CCOCC1,4.5% (inactive)
8,Oc1ccc(CC2CC3CCN2CC3)cc1O (centres undefined),52.7% (active)
9,CN(C)c1cccc2c(C#N)ccc(N(C)C)c12,82% (active)
10,Cc1ccc(NP(=O)(c2ccccc2)c2nc3ccccc3s2)cc1 (centres undefined),80.5% (active)
11,CCCCc1nc(N2CCNCC2)c(C#N)c2c1CSC(C)(C)C2,3.9% (inactive)
12,CCOC(=O)C1(CCc2ccccc2)CCN(Cc2cccc3cnccc23)CC1,24.8% (inactive)
13,O=C(O)CCn1cc(C=C2C(=O)NC(=S)NC2=O)c(-c2cc3ccccc3oc2=O)n1,-33.9% (inactive)
14,CCCCCCn1c(N)c(C(=O)NCCN2CCOCC2)c2nc3ccccc3nc21,28.6% (inactive)
15,Cn1c(O)c(C=NC2CCCCCC2)c(=O)[nH]c1=S,6.6% (inactive)
16,CC12CCC3C(CCC4C/C(=N/O)CCC43C)C1CCC2O (centres undefined),2.7% (inactive)
17,Cc1cc(=O)[nH]c(SCc2nc3ccccc3c(=O)n2-c2ccccc2C)n1,0.9% (inactive)
18,Cc1ccsc1C(=O)C1CCCN(Cc2cnn(C)c2)C1 (centres undefined),9.3% (inactive)
19,Cc1c(C=O)c2ccccc2n1Cc1cccc(F)c1,-20.1% (inactive)
20,CCCCCCOc1ccc(CN2CCN(CCO)CC2)cc1,-11.3% (inactive)
21,COc1ccc(N/N=C/c2c(O)n(-c3cccc(C)c3)c(=O)[nH]c2=O)cc1,-72.8% (inactive)
22,CC(=O)N(C1=NCCCS1)c1ccccc1Cl,-4.6% (inactive)
23,CN(C)c1ccc([P+](=O)c2ccc(N(C)C)cc2)cc1,10.8% (inactive)
24,CCC(C)NC(=O)c1c(N)n(CCCOC)c2nc3ccccc3nc12 (centres undefined),56% (active)

# From PubChem BioAssay AID1209 (Sanford-Burnham Center for Chemical Genomics, 2008)
